Compound activity (PubChem BioAssay)
MCL1 BIM primary: MCL1-BIM-BH3 interaction inhibition (human); Q07820; GST-MCL1 / FITC-Bim-BH3 fluorescence polarization; inhibition, % at 10.9 µM; 0.68% of 320,000 active; AID 2057;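 active = inhibition above the mean inhibition of all tested compounds plus 3 SD, set per campaign, cut at about 40% in these data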;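 also: 0% = DMSO wells and 100% = unlabeled Bim-BH3 peptide control; higher means more loss of mP so more displacement of Bim peptide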
GLD-1 RNA inh: GLD-1-TGE RNA interaction inhibition (C. elegans); purified GLD-1 + fluorescein TGE RNA, fluorescence polarization; 0.44% of 320,000 active; inhibition, % at 5.96 µM;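 active = percent inhibition above a per-plate cutoff, the plate mean of test compounds plus 3 SD, cut at about 30% in these data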;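 also: 0% = DMSO wells with GLD-1 and probe and 100% = wells lacking GLD-1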
Target sequence (Q17339 whole entry, looked up): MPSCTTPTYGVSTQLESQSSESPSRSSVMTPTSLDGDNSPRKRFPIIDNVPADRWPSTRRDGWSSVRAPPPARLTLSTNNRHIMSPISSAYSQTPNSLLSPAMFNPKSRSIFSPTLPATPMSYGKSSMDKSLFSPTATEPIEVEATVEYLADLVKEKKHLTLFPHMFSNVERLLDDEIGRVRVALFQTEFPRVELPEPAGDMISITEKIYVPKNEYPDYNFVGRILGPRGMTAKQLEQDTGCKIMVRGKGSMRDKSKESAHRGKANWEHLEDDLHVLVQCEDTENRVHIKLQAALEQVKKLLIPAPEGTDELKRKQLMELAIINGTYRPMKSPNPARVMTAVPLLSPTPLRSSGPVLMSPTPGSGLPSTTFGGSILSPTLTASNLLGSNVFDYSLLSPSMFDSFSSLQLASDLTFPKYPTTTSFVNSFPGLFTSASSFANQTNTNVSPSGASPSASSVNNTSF
Mcl1 Noxa PPI: disrupts binding of human Mcl-1 to Noxa peptide; AID 1022; TR-FRET Mcl-1/Noxa peptide binding, 2 h; inhibition, % at 21.7 µM; Q07820; 1.5% of 220,000 active;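 active = compounds that cut the protein-peptide binding signal by more than 50% relative to plate controls in a single-dose test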;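 also: His-tagged Mcl-1 with rhodamine Noxa BH3 peptide and terbium anti-His antibody; 0% = Mcl-1 plus Noxa peptide wells and 100% = peptide-only wells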
BCLXL inh: inhibitors of human Bcl-xL | GST-Bcl-xL / FITC-Bim BH3 peptide fluorescence polarization | inhibition, % at 10.9 µM | 0.7% of 320,000 active | Q07817 | AID 2129;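 active = inhibition above the mean of all tested compounds plus 3 SD, cutoff set per campaign, cut at about 30% in these data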;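 also: 0% = DMSO wells and 100% = unlabeled Bim-BH3 peptide competitor; inhibitors lower millipolarization by displacing the labeled peptide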
Mcl1 Bid PPI: Mcl-1/Bid interaction inhibition. AID 1021. inhibition, % at 21.7 µM. 0.97% of 220,000 active. TR-FRET Mcl-1/Bid-Dy647 peptide binding, 1536-well. Q07820;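 active = compounds that cut the binding signal by more than half at the single screening dose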;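 also: His-tagged Mcl-1 with europium anti-His antibody binding Bid BH3 peptide; 0% = Mcl-1 plus peptide wells and 100% = peptide-only wells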
Bim-Mcl-1: disrupts Bim peptide binding to human Mcl-1; Q07820; Bead-based flow cytometry, Bim peptide-Mcl-1 binding; inhibition, % at 10 µM; 0.1% of 190,000 active; in the data active = inhibition above about 40%;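 also: 0% = no compound tracer wells and 100% = peptide blocker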
An asterisk follows results filed as active; nt = no result given. Compounds with a hit are over-represented: about 2.3% of the library has one in this group of screens.

SMILES	MCL1 BIM primary	GLD-1 RNA inh	Mcl1 Noxa PPI	BCLXL inh	Mcl1 Bid PPI	Bim-Mcl-1
Cc1cc(Br)ccc1NC(=O)CN(C)C(=O)Cn1c(=O)cnc2ccccc21	-17	1	nt	-3	nt	nt
Cc1cccc(-n2c(C)cc(/C=C3/C(=N)N4C(c5ccccc5)=CSC4=NC3=O)c2C)c1	8	1	13	4	-12	21
COc1cc2c(C)nc3c(c(C)nn3-c3ccccc3)c2cc1OC	-3	0	0	1	-7	0
CCOC(=O)N1CCC(Nc2c(NCCCN(CC)Cc3ccccc3)c(=O)c2=O)CC1	-5	1	11	1	-30	0
COc1ccc(/C=N/Nc2nonc2N)cc1	3	1	61*	4	-12	0
CC1(c2ccc(OC(F)F)cc2)NC(=O)N(CC(=O)Nc2cccc(F)c2)C1=O (stereo unspecified)	2	-2	nt	-1	nt	nt
O=C(CN1C(=O)NC2(CCCCCCC2)C1=O)NCc1ccccc1	nt	0	nt	nt	nt	nt
Cc1ccc(NS(=O)(=O)c2cc3c4c(cccc4c2)C(=O)NC3=O)cc1C	27	11	21	31*	6	nt
CC1C=CCC2C(=O)N(c3cccc(C(=O)Nc4ccc(F)cc4)c3)C(=O)C12 (stereo unspecified)	-6	4	nt	-1	nt	nt
O=C(Nc1ccccn1)c1ccc(S(=O)(=O)N2CCCCCC2)cc1	5	-6	nt	3	nt	nt
O=C(C[C@@H]1C/C=C\C[C@H](Cc2ccc(F)cc2)C(=O)OCCNC1=O)N[C@H](CO)Cc1ccccc1	nt	-4	nt	nt	nt	nt
O=C(NC1CCC(O)CC1)c1cc(-c2ccco2)nc2ccccc12 (stereo unspecified)	39	13	55*	15	-43	0
CCOC(=O)c1c(C)[nH]c(C(=O)N2CCc3cc(OC)c(OC)cc3C2)c1C	-5	5	nt	10	nt	nt
CCCN1CC=C2C(C#N)=C(N)C(C#N)(C#N)C(c3cccc(OC)c3OC)C2C1 (stereo unspecified)	140*	104*	-39	129*	-54	-5
CCN1C(=O)/C(=C\c2cn(-c3ccccc3)nc2-c2cccnc2)SC1=S	nt	nt	4	nt	56*	0
CCOC(=O)C1C(c2ccc(O)c(OC)c2)NC(=O)NC1(O)C(F)(F)F (stereo unspecified)	1	9	nt	0	nt	nt
O=C(O)c1ccc(N/N=C/c2ccc(OC(=O)c3cccc(Cl)c3)cc2)cc1	0	10	92*	-1	46	nt
O=C(NCc1ccco1)c1cccc2c1C(=O)c1ccc(N3CCCC3)cc1S2(=O)=O	nt	31*	nt	nt	nt	nt
O=[N+]([O-])c1cc(Cl)c2cccnc2c1O	11	0	-19	6	-72	0
COc1cc(Oc2nc(C(F)(F)F)nc3ccccc23)ccc1C=O	8	-1	nt	6	nt	nt
Cc1cccc(N2CCN(S(=O)(=O)c3c(C)[nH]c(C)c3C(=O)N3CCCC3)CC2)c1C	34	31*	nt	29	nt	nt
O=C(Cc1ccccc1)NCCc1ccc(Cl)cc1Cl	-17	-4	25	-7	-12	-2
Cn1cc(CN2C[C@]3(C)C[C@H]2CC(C)(C)C3)c(-c2ccc3c(c2)OCCO3)n1	12	-4	11	8	-20	50*
CSc1cccc(CN2CCC(Oc3ccc(C(=O)N4CCCCC4)cc3)CC2)c1	3	3	nt	1	nt	nt
O=C(C1=NN[C@@H]2C(=O)N(c3cccc(F)c3)C(=O)[C@H]12)c1ccc2ccccc2n1	-1	-1	-3	2	-22	11
SMILES	MCL1 BIM primary	GLD-1 RNA inh	Mcl1 Noxa PPI	BCLXL inh	Mcl1 Bid PPI	Bim-Mcl-1
O=C(O)c1ccc(NS(=O)(=O)c2cccc(C(=O)Nc3ccc(Br)cc3)c2)cc1	0	-4	nt	7	nt	nt
O=C(O)c1cccnc1C(=O)c1ccccc1	12	0	nt	10	nt	nt
COc1cccc(N2C(=O)[C@H]3C(C(=O)c4cnccn4)=NN[C@H]3C2=O)c1	35	3	-23	37*	-38	nt
CCCC1(C(=O)OC)NC(c2ccc(OC)cc2OC)C2C(=O)N(c3cccc(C(C)=O)c3)C(=O)C21 (stereo unspecified)	-5	4	nt	-2	nt	nt
COc1cc(/C=C/[N+](=O)[O-])ccc1OCc1cccc(C(=O)O)c1	nt	nt	60*	nt	-3	-1
N=c1sccn1CC(=O)NCCc1ccc(Cl)cc1Cl	6	6	51*	4	41	0
O=C(CCc1nc2ccccc2c(=O)[nH]1)Nc1ccc(F)c([N+](=O)[O-])c1	22	6	43	30*	-33	-2
O=C(Nc1ccc(F)cc1)c1nc[nH]c1C(=O)Nc1ccc([N+](=O)[O-])cc1	4	-5	62*	8	62*	-1
N#Cc1c(-c2ccco2)c2c([nH]c1=S)CCCC2	17	0	59*	14	1	-3
CC1=NN(c2ccccc2)C(=O)/C1=C/c1c(O)n(-c2ccc(F)c(Cl)c2)[nH]c1=O	5	6	86*	10	40	-3
CCN1C(=O)C(C)S/C1=N\S(=O)(=O)c1ccc(F)cc1 (stereo unspecified)	8	4	75*	3	1	-1
N#CCC(=O)N/N=C/c1cc([N+](=O)[O-])ccc1N1CCOCC1	1	10	38	6	-25	-1
O=C(CSCc1ccccc1)NCCCN1CCOCC1	4	2	7	4	98*	0
CCNc1ccc(Br)cc(C(=O)/C=C/c2c(Cl)cccc2Cl)c1=O	-50	-15	102*	-22	46	3
CCOc1ccc(/C=C2/SC(=O)NC2=S)cc1	50*	67*	29	48*	-15	-4
Cc1cc(C)c(NC(=O)COC(=O)c2nc3nccc(C)n3n2)c(Cl)c1	5	5	nt	9	nt	nt
COc1cc(OC)cc(C(=O)N2CCC(N3CCN(c4ccccc4OC)CC3)CC2)c1	-1	3	14	2	57*	-4
COc1nnc(-c2ccc(C)c(S(=O)(=O)NC(C)(C)CO)c2)c2ccccc12	0	-6	nt	6	nt	nt
Cc1cccc(N2CCN(C(=O)CCC(=O)N3CC(C)Oc4ccc(C)cc43)CC2C)c1 (stereo unspecified)	5	3	nt	2	nt	nt
N#CCCN(Cc1cccs1)C(=O)c1ccc(Cl)cc1	1	-3	11	1	-3	nt
Cc1ccc(NC(=O)CSc2nc3ccccc3c(=O)n2CCCN2CCCCC2)cc1Cl	2	-9	-12	2	-2	41*
CN(C)N1C(N)=C(C#N)C(c2ccc(Br)cc2)C2=C1CC(C)(C)CC2=O (stereo unspecified)	-2	-3	nt	2	nt	nt
COc1cccc2cc(C(=O)Oc3ccc(NC(C)=O)cc3)c(=O)oc12	0	0	-1	7	94*	2
Cc1ccc(NC(=O)CNC(=O)c2ccco2)nc1	-6	-1	nt	0	nt	nt
